In PubChem BioAssay (NCATS):
Inconclusive results are not listed. Activity calls are given as the source filed them. Unless noted, the call rests on the fitted dose curve; in most records, active means well fitted curve in the direction sought with a large enough effect; inconclusive means small, poorly fitted or top-dose-only effect, or another doubt; inactive means no such curve, though single readings can be large; an effect the other way counts as inactive or inconclusive.

Columns and labels:
[1] = qHTS for Activators of Parkin Expression: LOPAC Validation Assay (NLuc Reporter) (AID 720572;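 further: 0% = DMSO and 100% = positive control compound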)
Outline: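 Neuronal cells with a Parkin promoter-driven FLuc/NLuc coincidence reporter were treated 24 h at 37 C in 7-point dose response (LOPAC). NLuc luminescence read after FLuc; signals normalized to DMSO and positive control (100%).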

[2] = qHTS for Activators of Parkin Expression: LOPAC Validation Assay (FLuc Reporter) (AID 720573;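 further: 0% = DMSO and 100% = positive control compounds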)
Outline: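 Neuronal cell line stably carrying FLuc/NLuc coincidence reporter under Parkin promoter; cells plated 24 h, then compounds added in 7-point dose response for 24 h at 37 C. FLuc luminescence read; normalized to DMSO and positive control (100%).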

[3] = molecular target: T1, Hexokinase-4 (Homo sapiens) + Glucokinase regulatory protein (Homo sapiens) (UniProt P35557+Q14397); assay: qHTS assay for inhibitors of recombinant human GCK-GKRP interaction: Diaphorase-coupled assay (AID 743205)
T1 sequence (P35557 whole entry, looked up): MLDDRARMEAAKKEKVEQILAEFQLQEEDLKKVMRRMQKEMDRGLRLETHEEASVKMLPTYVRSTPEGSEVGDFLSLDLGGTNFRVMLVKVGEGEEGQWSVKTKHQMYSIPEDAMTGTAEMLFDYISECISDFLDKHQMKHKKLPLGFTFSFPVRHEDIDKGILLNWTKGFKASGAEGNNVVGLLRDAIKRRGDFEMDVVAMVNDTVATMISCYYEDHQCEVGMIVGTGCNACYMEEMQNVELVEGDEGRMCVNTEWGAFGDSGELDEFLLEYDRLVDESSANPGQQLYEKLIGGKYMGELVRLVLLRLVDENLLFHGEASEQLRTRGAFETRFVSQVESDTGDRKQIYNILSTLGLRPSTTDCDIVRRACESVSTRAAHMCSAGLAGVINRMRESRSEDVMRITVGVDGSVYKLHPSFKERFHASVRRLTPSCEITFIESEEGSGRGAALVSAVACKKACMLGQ
T1 sequence (Q14397 whole entry, looked up): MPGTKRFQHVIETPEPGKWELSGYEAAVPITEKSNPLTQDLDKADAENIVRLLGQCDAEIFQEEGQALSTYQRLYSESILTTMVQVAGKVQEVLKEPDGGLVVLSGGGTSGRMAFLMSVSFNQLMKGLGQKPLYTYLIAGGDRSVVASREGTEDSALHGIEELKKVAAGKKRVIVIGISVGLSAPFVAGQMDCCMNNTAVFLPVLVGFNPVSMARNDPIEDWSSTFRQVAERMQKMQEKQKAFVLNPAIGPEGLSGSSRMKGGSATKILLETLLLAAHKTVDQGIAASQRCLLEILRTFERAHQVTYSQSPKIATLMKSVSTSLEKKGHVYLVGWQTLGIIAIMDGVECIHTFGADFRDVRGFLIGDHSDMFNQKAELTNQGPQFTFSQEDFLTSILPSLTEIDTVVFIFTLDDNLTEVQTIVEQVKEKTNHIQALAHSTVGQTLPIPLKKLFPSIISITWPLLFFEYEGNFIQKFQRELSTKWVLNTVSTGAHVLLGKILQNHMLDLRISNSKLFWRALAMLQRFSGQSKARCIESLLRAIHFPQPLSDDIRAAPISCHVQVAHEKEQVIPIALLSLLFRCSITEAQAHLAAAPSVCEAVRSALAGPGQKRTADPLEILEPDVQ
Outline: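 GST-GCK (10 nM) with FLAG-GKRP (10 nM), 5 mM glucose and 0.4 mM ATP in pH 7.6 Hepes; compounds preincubated 20 min with substrate. G6PDH/diaphorase coupling converts resazurin to resorufin, read kinetically (ex 525/em 590 nm) for 30 min.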

[4] = molecular target: T1, Hexokinase-4 (Homo sapiens) + Glucokinase regulatory protein (Homo sapiens); assay: qHTS assay for inhibitors of recombinant human GCK-GKRP interaction: ADP-Glo assay (AID 743206);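 further: plate controls were DMSO plus enzyme for no effect and no enzyme for full effect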
Outline: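 GST-GCK and FLAG-GKRP (15 nM each in the dispensed mix, with 2 uM S6P) react with 0.4 mM ATP and 5 mM glucose (final) in Hepes pH 7.6 for 60 min at room temperature. ADP is measured by ADP-Glo luminescence.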

[5] = molecular target: T1, Hexokinase-4 (Homo sapiens) + Glucokinase regulatory protein (Homo sapiens); assay: qHTS assay for inhibitors of recombinant human GCK-GKRP interaction: HTRF assay (AID 743207);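 further: 0% = DMSO with GCK present and -100% = DMSO wells lacking GCK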
Outline: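 GST-GCK and FLAG-GKRP (5 nM each) were combined with 2 uM S6P in pH 7.1 Hepes/MgCl2/KCl/DTT buffer, then compound and anti-FLAG XL665/anti-GST K antibodies were added. After 60 min at room temperature, HTRF 665/615 nm emission was read.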

[6] = qHTS Assay for Identifying Gametocytocidal Compounds (AID 743244);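 further: on the % scale 0 is the no-effect control and ±100 the full control effect; actives lower the fluorescent signal which means gametocytes are killed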; settings: P. falciparum 3D7 stage III-V gametocytes, alamarBlue, 72 h; max response: active compounds read low
Outline: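 Using 20,000 stage III–V 3D7 gametocytes per well, compounds were incubated 72 h under 37 °C/5% CO2. Viability was then assessed by 24 h alamarBlue reduction, measured fluorometrically at 525/598 nm.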

[7] = Natriuretic polypeptide receptor (hNpr1) antagonism - Pilot counterscreen GloSensor control cell line (AID 1347045; calls by dose curve; further: series mostly up to about 38 µM; on the % scale 0 is the no-effect control and ±100 the full control effect)
Outline: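 HEK293 cGMP GloSensor cells preloaded 2 h with 2% GloSensor reagent, then compound 30 min before baseline luminescence read. Stimulated with 50 uM sodium nitroprusside, 20 min at room temperature, then read again; counterscreen for Npr1 antagonism.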

[8] = molecular target: Atrial natriuretic peptide receptor 1 (Homo sapiens) (UniProt P16066); assay: Natriuretic polypeptide receptor (hNpr1) antagonism - Pilot screen (AID 1347049; calls by dose curve;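 further: agonist-evoked cGMP luminescence read 20 min after hNppA addition; series mostly up to about 58 µM; on the % scale 0 is the no-effect control and ±100 the full control effect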)
Atrial natriuretic peptide receptor 1 (Homo sapiens), sequence (P16066 whole entry, looked up): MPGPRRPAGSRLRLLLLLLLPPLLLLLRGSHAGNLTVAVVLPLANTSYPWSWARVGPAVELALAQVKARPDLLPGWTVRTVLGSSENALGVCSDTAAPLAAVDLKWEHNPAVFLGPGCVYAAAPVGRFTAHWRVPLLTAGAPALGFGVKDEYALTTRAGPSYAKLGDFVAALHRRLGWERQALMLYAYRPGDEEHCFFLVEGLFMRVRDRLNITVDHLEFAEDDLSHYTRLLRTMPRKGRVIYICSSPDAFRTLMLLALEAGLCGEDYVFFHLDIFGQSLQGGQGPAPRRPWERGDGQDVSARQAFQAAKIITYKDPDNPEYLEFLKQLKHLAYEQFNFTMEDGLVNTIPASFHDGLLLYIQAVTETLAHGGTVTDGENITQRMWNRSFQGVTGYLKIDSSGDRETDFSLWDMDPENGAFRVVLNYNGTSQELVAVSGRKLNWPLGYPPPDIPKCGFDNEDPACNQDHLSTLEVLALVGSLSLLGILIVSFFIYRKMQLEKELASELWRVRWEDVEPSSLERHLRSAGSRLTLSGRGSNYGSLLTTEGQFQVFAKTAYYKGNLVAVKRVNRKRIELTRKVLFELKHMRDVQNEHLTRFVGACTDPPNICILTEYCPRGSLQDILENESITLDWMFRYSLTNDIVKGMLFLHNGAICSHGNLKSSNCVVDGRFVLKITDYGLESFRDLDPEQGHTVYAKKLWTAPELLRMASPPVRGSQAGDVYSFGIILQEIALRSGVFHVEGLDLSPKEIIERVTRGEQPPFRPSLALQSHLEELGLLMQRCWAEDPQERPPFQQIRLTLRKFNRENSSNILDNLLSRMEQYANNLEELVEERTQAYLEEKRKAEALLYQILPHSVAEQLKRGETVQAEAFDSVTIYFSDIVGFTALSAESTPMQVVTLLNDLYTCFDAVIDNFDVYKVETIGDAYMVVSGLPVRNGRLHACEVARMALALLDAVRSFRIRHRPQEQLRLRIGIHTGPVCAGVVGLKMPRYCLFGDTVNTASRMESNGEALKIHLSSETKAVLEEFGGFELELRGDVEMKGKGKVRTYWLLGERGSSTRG
Outline: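 HEK293 cells expressing hNpr1 and GloSensor cGMP luciferase, 1500/well, loaded with 2% GloSensor reagent 2 h, compound 30 min at room temperature; luminescence read before and 20 min after 0.1 nM hNppA stimulation.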

[9] = molecular target: Atrial natriuretic peptide receptor 2 (Homo sapiens) (UniProt P20594); assay: Natriuretic polypeptide receptor (hNpr2) antagonism - Pilot subtype selectivity assay (AID 1347050; calls by dose curve; further: on the % scale 0 is the no-effect control and ±100 the full control effect)
Outline: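 HEK293 cells expressing hNpr2 and a GloSensor cGMP luciferase sensor, 1500/well, preloaded 2 h with 2% GloSensor reagent, compound 30 min, then 1 nM hNppC for 20 min. Antagonism from luminescence after versus baseline pre-read; LOPAC in 1:5 titrations.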

[10] = molecular target: Parathyroid hormone/parathyroid hormone-related peptide receptor (Homo sapiens) (UniProt Q03431); assay: qHTS for PTHR1 Agonists: Optimization Screen against the NCGC LOPAC library (AID 1347079);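 further: GloSensor cAMP luminescence in HEK-293 GP2 cells expressing human PTHR1 with IBMX; 0% is about no effect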
Parathyroid hormone/parathyroid hormone-related peptide receptor (Homo sapiens), sequence (Q03431 whole entry, looked up): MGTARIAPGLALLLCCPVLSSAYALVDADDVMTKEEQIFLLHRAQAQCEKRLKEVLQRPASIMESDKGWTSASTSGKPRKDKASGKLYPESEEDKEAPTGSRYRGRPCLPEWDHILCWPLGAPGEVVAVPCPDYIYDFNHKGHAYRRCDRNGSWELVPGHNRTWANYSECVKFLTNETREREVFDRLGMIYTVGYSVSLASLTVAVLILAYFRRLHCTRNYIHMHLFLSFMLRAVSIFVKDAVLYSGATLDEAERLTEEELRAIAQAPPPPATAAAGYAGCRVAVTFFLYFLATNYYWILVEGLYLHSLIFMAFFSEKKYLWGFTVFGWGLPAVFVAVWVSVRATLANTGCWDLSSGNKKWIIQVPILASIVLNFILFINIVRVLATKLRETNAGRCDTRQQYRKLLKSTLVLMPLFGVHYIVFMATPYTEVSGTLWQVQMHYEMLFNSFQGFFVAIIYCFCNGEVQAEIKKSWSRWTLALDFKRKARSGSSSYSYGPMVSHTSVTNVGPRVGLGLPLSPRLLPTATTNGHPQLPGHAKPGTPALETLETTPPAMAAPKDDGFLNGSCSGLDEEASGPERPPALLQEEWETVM
Outline: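 Agonist readout: GloSensor cAMP luminescence, read after 15 min at room temperature. HEK-293-derived GP2 line carries PTHR1; compounds tested as a titration for 1 hr at 37C in presence of IBMX. M-PTH (1-15) served as control.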

[11] = qHTS for Inhibitors of the Functional Ribonucleoprotein Complex (vRNP) of Lassa (LASV) Arenavirus: LASV Primary Screen - GLuc reporter signal (AID 1347082; calls by dose curve; tested in HEK293 reporter line; further: series mostly up to about 57 µM; on the % scale 0 is the no-effect control and ±100 the full control effect; nearly all actives have a fitted effect of over 60% in size)
[12] = qHTS for Inhibitors of the Functional Ribonucleoprotein Complex (vRNP) of Lassa (LASV) Arenavirus: Viability assay - alamar blue signal for LASV Primary Screen (AID 1347083; calls by dose curve; tested in HEK293 reporter line; further: series mostly up to about 57 µM; on the % scale 0 is the no-effect control and ±100 the full control effect; nearly all actives have a fitted effect of over 80% in size)
[13] = qHTS for Inhibitors of the Functional Ribonucleoprotein Complex (vRNP) of Lymphocytic Choriomeningitis Arenaviruses (LCMV): Viability assay - alamar blue signal for LCMV Primary Screen (AID 1347085; calls by dose curve; tested in HEK293 reporter line; further: series mostly up to about 57 µM; on the % scale 0 is the no-effect control and ±100 the full control effect; nearly all actives have a fitted effect of over 80% in size)
[14] = molecular target: Lysine-specific demethylase 5B (Homo sapiens) (UniProt Q9UGL1); assay: Optimization screen for KDM5B Histone Demethylases FDH coupled qHTS against the LOPAC library (AID 1347166); further: 0% is about no effect
Lysine-specific demethylase 5B (Homo sapiens), sequence (Q9UGL1 whole entry, looked up): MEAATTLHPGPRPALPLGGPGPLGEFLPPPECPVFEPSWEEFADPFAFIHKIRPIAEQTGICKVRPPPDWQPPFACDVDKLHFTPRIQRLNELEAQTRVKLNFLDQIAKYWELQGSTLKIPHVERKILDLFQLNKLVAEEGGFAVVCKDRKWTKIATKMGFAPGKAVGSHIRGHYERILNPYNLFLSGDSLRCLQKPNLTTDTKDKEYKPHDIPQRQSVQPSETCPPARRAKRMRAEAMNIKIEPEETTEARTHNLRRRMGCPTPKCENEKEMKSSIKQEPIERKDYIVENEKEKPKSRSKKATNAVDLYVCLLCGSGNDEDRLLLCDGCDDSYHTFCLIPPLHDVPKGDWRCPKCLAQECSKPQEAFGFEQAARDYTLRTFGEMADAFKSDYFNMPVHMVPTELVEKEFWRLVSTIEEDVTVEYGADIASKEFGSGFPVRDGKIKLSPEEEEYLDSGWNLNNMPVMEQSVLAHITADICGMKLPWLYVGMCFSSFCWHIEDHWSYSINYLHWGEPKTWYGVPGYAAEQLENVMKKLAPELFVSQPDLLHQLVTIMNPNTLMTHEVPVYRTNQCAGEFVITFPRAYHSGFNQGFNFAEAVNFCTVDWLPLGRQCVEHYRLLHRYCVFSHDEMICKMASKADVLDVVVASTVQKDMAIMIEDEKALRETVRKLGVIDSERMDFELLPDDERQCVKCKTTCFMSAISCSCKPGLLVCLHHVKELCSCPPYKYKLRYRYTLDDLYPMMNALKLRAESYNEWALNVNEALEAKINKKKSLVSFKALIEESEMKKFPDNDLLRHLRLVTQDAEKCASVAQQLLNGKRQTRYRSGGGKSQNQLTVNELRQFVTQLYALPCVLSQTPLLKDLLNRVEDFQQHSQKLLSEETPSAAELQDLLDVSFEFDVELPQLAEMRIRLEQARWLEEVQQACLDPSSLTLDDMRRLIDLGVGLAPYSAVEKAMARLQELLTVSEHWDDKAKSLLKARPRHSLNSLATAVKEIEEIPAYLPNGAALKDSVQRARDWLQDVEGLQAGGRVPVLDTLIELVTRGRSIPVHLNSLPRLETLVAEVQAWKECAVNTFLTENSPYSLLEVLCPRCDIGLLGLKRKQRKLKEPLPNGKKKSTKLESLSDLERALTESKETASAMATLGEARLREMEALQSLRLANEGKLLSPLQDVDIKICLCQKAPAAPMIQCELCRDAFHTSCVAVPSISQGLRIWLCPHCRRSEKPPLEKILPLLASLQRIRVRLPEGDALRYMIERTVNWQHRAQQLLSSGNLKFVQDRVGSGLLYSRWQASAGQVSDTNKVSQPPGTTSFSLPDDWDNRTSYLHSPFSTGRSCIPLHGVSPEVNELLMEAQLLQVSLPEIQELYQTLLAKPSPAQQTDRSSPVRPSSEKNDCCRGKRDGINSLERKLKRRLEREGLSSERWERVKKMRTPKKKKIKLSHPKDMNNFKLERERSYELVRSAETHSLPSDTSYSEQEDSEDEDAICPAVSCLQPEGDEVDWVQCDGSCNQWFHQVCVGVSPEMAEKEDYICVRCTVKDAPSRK
Outline: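 KDM5BDeltaAP (200nM final) preincubated 10 min with compound, then 12.5uM H3K4Me3, 25uM a-ketoglutarate, ascorbate, Fe(II), NAD+ and FDH added; 50mM HEPES pH 7.5, 0.01% Tween-20. NADH fluorescence (340/450 nm) change over 30 min, room temperature.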

[15] = Validation qHTS assay for inhibitors of Activation Induced Cytidine Deaminase (AID): UDG Counterscreen signal (AID 1347427); further: 0% is about no effect
Outline: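 Counterscreen read of UDG activity (2 U/mL, 4/3x) in the FRET deamination format with AID (1 uM, 4/3x), DJC20/DJC23 substrates (250 nM, 4x), 4 h at room temperature. NaOH stop, fluorescence at 560 ex/665 em.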

[16] = molecular target: Single-stranded DNA cytosine deaminase (Homo sapiens) (UniProt Q9GZX7); assay: Validation qHTS assay for inhibitors of Activation Induced Cytidine Deaminase (AID): AID signal (AID 1347429); further: on the % scale 0 is the no-effect control and ±100 the full control effect
Single-stranded DNA cytosine deaminase (Homo sapiens), sequence (Q9GZX7 whole entry, looked up): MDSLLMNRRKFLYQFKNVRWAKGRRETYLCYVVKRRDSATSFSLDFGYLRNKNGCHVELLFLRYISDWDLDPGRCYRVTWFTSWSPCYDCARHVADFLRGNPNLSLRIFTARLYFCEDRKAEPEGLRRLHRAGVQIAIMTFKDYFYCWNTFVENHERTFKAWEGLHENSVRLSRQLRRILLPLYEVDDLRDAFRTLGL
Outline: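 FRET deamination assay: 1 uM AID (4/3x stock) with UDG, compound up to 114 uM, then 250 nM DJC20/DJC23 substrate (4x stock) for 4 hr at room temperature. NaOH added, 30 min; fluorescence read 540/590 nm.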

[17] = Primary qHTS for inhibitors of La Crosse Virus (LACV) - induced cell death in SH-SY5Y cells (AID 1508616);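 further: top concentration of the series differs between compounds; 0% = infected DMSO wells and 100% = uninfected DMSO wells; higher means more rescue of cells from virus-induced death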
Outline: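 SH-SY5Y cells (6000/well) plated 24 h, then given compounds by pin transfer and LACV at 0.01 MOI for 6 days at 37C. Viability measured by ATPLite luminescence, normalized to infected DMSO and uninfected DMSO.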

[18] = Primary qHTS for small molecule stabilizers of the endoplasmic reticulum resident proteome: Secreted ER Calcium Modulated Protein (SERCaMP) assay (AID 1508630); further: on the % scale 0 is the no-effect control and ±100 the full control effect
Outline: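 GLuc-SERCaMP-expressing SH-SY5Y cells, pretreated 16 h with compound, are challenged with thapsigargin to empty ER calcium stores; after 4 h, coelenterazine is added directly to the medium and luminescence is imaged.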

O=[N+]([O-])c1ccc(O[C@@H]2O[C@H](CO)[C@@H](O)[C@H](O)[C@H]2F)c([N+](=O)[O-])c1
inactive: outcome [1] | outcome [2] | outcome [3] | outcome [4] | outcome [5] | max response [6] 12.9% | outcome [7] | outcome [8] | outcome [9] | outcome [10] | Potency [11] | Potency [12] | Potency [13] | outcome [14] | outcome [15] | outcome [16] | outcome [17] | Potency [18]
